Results reported in PubChem BioAssay AID1159580 (chemical genetic matrix, 2015).
Several values for one entry are separate records, joined by “and”; a condition that tells them apart may be missing. Equal entries are not always repeated. Hit rate of the full screen: of about 5,500 compounds, about 2,000 (36%) were called active. Another 18% or so got no clear call; they are omitted. No stated cut-off is given here; in the data, active means normalized growth mostly below about 0.91 (no sharp cut-off); inconclusive means no clear call, values can overlap the other calls; inactive means mostly above about 0.92. This is one part of the list.

Assay: chemical genetic growth profiling, strain panel (AID 1159580);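 further: tested at 20 µM; growth read once vehicle control cultures reached saturation at 30 °C; 1 = growth at the plate median or of vehicle wells; lower values mean less growth of the strain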
Conditions: S. cerevisiae deletion strains, growth OD

Measured: normalized growth

NC(=O)NO
inactive: locus YAL021C, strain ccr4, active compounds read low 1.02 | locus YAL026C, strain drs2, active compounds read low 1.03 | locus YAL030W, strain snc1, active compounds read low 1 | locus YAL040C, strain CLN3, active compounds read low 1.09 | locus YBL061C, strain skt5, active compounds read low 1.04 | locus YBR009C, strain hhf1, active compounds read low 1.01 | locus YBR021W, strain FUR4, active compounds read low 1 | locus YBR023C, strain chs3, active compounds read low 1.02 | locus YBR171W, strain sec66, active compounds read low 1.02 | locus YBR229C, strain ROT2, active compounds read low 0.999 | locus YBR231C, strain swc5, active compounds read low 1.01 | locus YBR279W, strain paf1, active compounds read low 1.03 | locus YCL011C, strain gbp2, active compounds read low 1.02 | locus YCL016C, strain dcc1, active compounds read low 1.02 | locus YCL029C, strain bik1, active compounds read low 1 | locus YCL061C, strain MRC1, active compounds read low 1.01 | locus YCL069W, strain vba3, active compounds read low 1.02 | locus YCR088W, strain abp1, active compounds read low 1.02 | locus YDL005C, strain med2, active compounds read low 1.02 | locus YDL035C, strain GPR1, active compounds read low 1.01 | locus YDL040C, strain nat1, active compounds read low 1.04 | locus YDL074C, strain BRE1, active compounds read low 1.01 | locus YDL101C, strain DUN1, active compounds read low 1 | locus YDL134C, strain PPH21, active compounds read low 1 | locus YDL185W, strain tfp1, active compounds read low 0.994 | locus YDL192W, strain arf1, active compounds read low 1.01 | locus YDR001C, strain nth1, active compounds read low 1.01 | locus YDR069C, strain doa4, active compounds read low 1.02 | locus YDR101C, strain arx1, active compounds read low 0.996 | locus YDR137W, strain rgp1, active compounds read low 1.04 | locus YDR159W, strain sac3, active compounds read low 1.01 | locus YDR162C, strain NBP2, active compounds read low 1.01 | locus YDR195W, strain ref2 0.962 | locus YDR297W, strain sur2, active compounds read low 1.02 | locus YDR318W, strain mcm21, active compounds read low 1 | locus YDR334W, strain swr1, active compounds read low 1.01 | locus YDR335W, strain msn5, active compounds read low 1.02 | locus YDR363W, strain ESC2, active compounds read low 1.01 | locus YDR388W, active compounds read low 0.998 | locus YDR392W, strain spt3, active compounds read low 1.04 | locus YDR502C, strain sam2, active compounds read low 0.989 | locus YEL003W, strain gim4, active compounds read low 1.02 | locus YEL037C, strain rad23, active compounds read low 1.01 | locus YEL061C, strain CIN8 (second series), active compounds read low 1.02 | locus YEL061C, strain CIN8, active compounds read low 1 | locus YER002W, strain NOP16, active compounds read low 0.998 | locus YER015W, strain faa2, active compounds read low 1.01 | locus YER016W, strain bim1, active compounds read low 1.01 | locus YER110C, active compounds read low 0.997 | locus YER111C, strain swi4, active compounds read low 1.03 | locus YER155C, strain BEM2 (second series), active compounds read low 1.01 | locus YER155C, strain BEM2, active compounds read low 0.998 | locus YER167W, strain BCK2, active compounds read low 1 | locus YFR010W, strain ubp6, active compounds read low 1.01 | locus YGL078C, strain dbp3, active compounds read low 0.999 | locus YGL086W, strain mad1, active compounds read low 0.985 | locus YGL167C, strain pmr1, active compounds read low 1.02 | locus YGL173C, strain kem1, active compounds read low 1.02 | locus YGL227W, strain vid30, active compounds read low 1.01 | locus YGL240W, strain doc1, active compounds read low 0.983 | locus YGL248W, strain PDE1, active compounds read low 1 | locus YGL253W, strain hxk2, active compounds read low 1.03 | locus YGR078C, strain PAC10, active compounds read low 1 | locus YGR135W, strain pre9, active compounds read low 0.997 | locus YGR229C, strain SMI1, active compounds read low 0.997 | locus YGR252W, strain gcn5, active compounds read low 0.943 | locus YHR013C, strain ard1, active compounds read low 1.02 | locus YHR027C, strain rpn1, active compounds read low 1.02 | locus YHR030C, strain SLT2, active compounds read low 0.989 and 0.962 | locus YHR079C, strain IRE1 (second series), active compounds read low 1 | locus YHR079C, strain IRE1, active compounds read low 0.981 | locus YHR094C, strain hxt1, active compounds read low 0.997 | locus YHR129C, strain ARP1, active compounds read low 1 | locus YHR142W, strain chs7, active compounds read low 1.04 | locus YHR200W, strain rpn10, active compounds read low 0.992 | locus YIL066C, strain RNR3, active compounds read low 1.01 | locus YIL073C, strain SPO22, active compounds read low 1.03 | locus YIL125W, strain kgd1, active compounds read low 0.989 | locus YIR030C, strain dcg1, active compounds read low 1.01 | locus YJL092W, strain hpr5, active compounds read low 1.02 | locus YJL095W, strain BCK1 (second series), active compounds read low 1 | locus YJL095W, strain BCK1, active compounds read low 1.01 and 0.965 | locus YJL115W, strain asf1, active compounds read low 1.01 | locus YJL129C, strain trk1, active compounds read low 1.03 | locus YJL134W, strain LCB3, active compounds read low 1 | locus YJL154C, strain vps35, active compounds read low 1.03 | locus YJL164C, strain tpk1, active compounds read low 1.01 | locus YJL166W, strain qcr8, active compounds read low 1.03 | locus YJL168C, strain set2, active compounds read low 1 | locus YJL187C, strain SWE1 (second series), active compounds read low 1 | locus YJL187C, strain SWE1, active compounds read low 1.03 | locus YJR043C, strain POL32, active compounds read low 1
